Compound activity from PubChem BioAssay.
A selection: hits, their analogues and other compounds. The true share with any hit is near 3.4%.
FLuc inh – qHTS Assay for Inhibitors of Firefly Luciferase; purified firefly luciferase, luminescence, 8 min; hit rate 2.2% among 72,000; AID 411, 2009; Potency, µM (highest dose often 57.1 µM), most hits filed as inhibitors; active = well fitted inhibition curve with a large enough effect; inconclusive = small, poorly fitted or top-dose-only effect; note: nearly all actives have a fitted effect of over 40% in size
Target sequence (P08659 whole entry, looked up): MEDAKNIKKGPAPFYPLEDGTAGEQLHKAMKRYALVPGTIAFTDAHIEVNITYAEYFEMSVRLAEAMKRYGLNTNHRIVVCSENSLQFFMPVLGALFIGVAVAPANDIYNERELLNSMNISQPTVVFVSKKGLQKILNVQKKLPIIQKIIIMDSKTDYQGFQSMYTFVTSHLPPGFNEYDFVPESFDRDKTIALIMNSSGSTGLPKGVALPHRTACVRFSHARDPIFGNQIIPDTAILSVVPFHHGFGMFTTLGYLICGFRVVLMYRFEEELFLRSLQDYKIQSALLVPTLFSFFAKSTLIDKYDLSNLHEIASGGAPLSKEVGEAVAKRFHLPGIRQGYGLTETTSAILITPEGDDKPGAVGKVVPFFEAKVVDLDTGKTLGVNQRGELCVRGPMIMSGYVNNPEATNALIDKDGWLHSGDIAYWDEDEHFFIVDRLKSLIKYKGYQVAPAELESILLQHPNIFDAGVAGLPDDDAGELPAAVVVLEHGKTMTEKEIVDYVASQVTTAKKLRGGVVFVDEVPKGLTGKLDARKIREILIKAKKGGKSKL
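Titration-based qHTS; buffer 50 mM imidazole pH 7.2, 50 mM KCl, 7 mM MgCl2, 10 uM ATP, 0.01% Tween 20, 0.05% BSA; luciferase/luciferin detector mix added after compound; 8 min, ambient; luminescence.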
GBA mod – Glucocerebrosidase; purified enzyme, resorufin glucoside fluorescence (screen aimed at inhibitors), 20 min; Potency, µM; Lysosomal acid glucosylceramidase (Homo sapiens), P04062; hit rate 1.1% among 48,000; in the data active = potency below about 15 µM; inconclusive = mostly about 16 µM to 33 µM;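 note: the screen sought inhibitors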
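Compounds titrated against 0.2 nM normal enzyme, 30 uM resorufin beta-D-glucopyranoside substrate, citrate/phosphate buffer with taurocholate and tween-20, pH 5.9. Reaction ran 20 min at room temperature; fluorescence (Ex 548/Em 600) gave AC50.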
Bst PK mod – Pyruvate Kinase | purified pyruvate kinase, luminescence ATP production; ribose 5-phosphate activator present at AC10 | Potency, µM | hit rate 1.2% among 51,000 | AID 361, 2006; in the data active = potency below about 11 µM; inconclusive = mostly about 12 µM to 25 µM;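 the screen sought inhibitors and activators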
Numbers stand for hits; i = inactive; ? = inconclusive; nt = no result given; [ ] = remark or other dose.

SMILES	FLuc inh	GBA mod	Bst PK mod
c1cnc2c(OCc3nc4ccccc4[nH]3)cccc2c1	20µM	i	nt
Cc1cc(C(=O)COC(=O)c2ccc3c(c2)OCO3)c(C)n1Cc1cccs1	?	14	nt
COc1cccc(OCc2nc3ccccc3[nH]2)c1	12.6µM	nt	nt
NNC(=O)c1ccc(OCc2nc3ccccc3[nH]2)cc1	i[11.4 µM]	nt	nt
c1csc(-c2nnc3ccccn23)c1	i	i	6.99
C=CCSc1nc2c(N)ncnc2n1[C@@H]1O[C@H](CO)[C@@H](O)[C@@H]1O	i[11.4 µM]	nt	nt
NNC(=O)CCSc1ccccc1	i[11.4 µM]	nt	nt
C/C(CCN1CCCc2nc(C)c(C)cc21)=N\O[C@@H](C)c1cn([C@H](CO)Cc2ccccc2)nn1	i[11.4 µM]	nt	nt
COc1ccc2c(c1OC)C(=O)N(c1ccccn1)C2	?	i	i
Oc1ccc(Nc2nc(N3CCCC3)c3ccccc3n2)cc1	i	8.8	i
COc1ccc2[nH]cc(CCNc3ccnc(-c4cccnc4)n3)c2c1	i[2.29 µM]	nt	nt
Cc1ccc(N(CC(=O)NC2CCCCCC2)S(=O)(=O)c2c(C)nn(C)c2C)cc1	i	14.6	i
COc1cccc(-c2csc(NC(C)=O)n2)c1	i	i	nt
COc1ccc(NC(=O)Nc2ccc(OCC(=O)N3CCOCC3)cc2)cc1OC	13µM	nt	nt
CCOC(=O)c1[nH]c(C)c(C(=O)Nc2ccc3c(c2)OCCO3)c1C	i	i	i
O=C(O)CCCC[C@H]1SC[C@H]2NC(=O)N[C@@H]21	i	nt	nt
C=CCn1c(C)cc(C(=O)CSc2nc3ccccc3c(=O)[nH]2)c1C	i	i	i
COc1cccc(Cn2c(=O)c(-c3cccs3)nc3cnc(N4CCOCC4)nc32)c1	i[11.4 µM]	nt	nt
O=C(NCc1ccc2c(c1)OCO2)c1ccc(NC(=O)C2CCCO2)cc1 (configuration not stated)	i	nt	i
CCNc1ncc2nc(-c3cc(F)cc(F)c3)c(=O)n(CCc3ccccc3)c2n1	i[11.4 µM]	nt	nt
CC(=O)N1CCC2(CC1)CN(C(c1ccccc1)c1ccccc1)C2	i[11.4 µM]	nt	nt
O=C1CCCC=C1[C@H](CCc1ccccc1)OC(=O)c1ccc(Br)cc1	i[11.4 µM]	nt	nt
O=C1OC(Nc2nc3ccccc3s2)c2ccccc21 (configuration not stated)	i	15.1	i
O=C(Nc1ccc2c(c1)OCCO2)c1ccc(NC(=O)C2CCCO2)cc1 (configuration not stated)	13µM	?	nt
COc1cccc2cc(C(=O)C3=C(O)C(=O)N(CCCN4CCOCC4)C3c3ccncc3)oc12 (configuration not stated)	i	i	i
SMILES	FLuc inh	GBA mod	Bst PK mod
COc1ccc2c(c1OC)C(=O)N(c1cccc(C(F)(F)F)c1)C2	12.6µM	i	i
O=C1c2ccccc2CC[C@H]1CNCCc1ccc(O)cc1	i	nt	nt
O=C(Nc1nc2c(s1)CCCC2)C1COc2ccccc2O1 (configuration not stated)	10µM	nt	nt
CCCCC(=O)Nc1ccc2c(c1)nc1n2CCSC1	?	i	nt
Cc1ccc2cc(C)c3nnc(SCC(=O)NCc4ccco4)n3c2c1	i	i	?
O=C(Nc1ccc2c(c1)OCCO2)C1CCC1	i	i	i
Cn1c(/N=C/c2c[nH]c3ccccc23)nc2ccccc21	0.63µM	?	0.3
CCCCC(=O)Nc1cccc(NC(=O)c2ccc3c(c2)OCO3)c1	?	nt	i
CCCC(=O)Nc1cccc(NC(=O)c2ccc3c(c2)OCCO3)c1	15.8µM	i	nt
Cc1ccc(Nc2nc(N3CCOCC3)c3ccccc3n2)cc1	i	nt	nt
Cc1ccc(-c2cc3nc4c(c(=O)n3[nH]2)CCCC4)cc1	4µM	nt	nt
CC(C)(C)Nc1cccccc1=O	i	i	i
COc1cc(C(=O)O)ccc1OCC(=O)N1CCOCC1	i	i	i
Cc1nc2cnc(N3CCOCC3)nc2n(CCc2ccccc2)c1=O	i[11.4 µM]	nt	nt
O=C(CCCOc1ccc(Cl)cc1)N1CCOCC1	i	i	i
CCc1c(C)nc2cc(-c3ccc(OC)cc3)[nH]n2c1=O	20µM	?	?
O=C(Nc1ccc2c(c1)OCCO2)c1ccccc1F	5.01µM	nt	nt
Cn1c(/C=N/n2cnnc2)nc2ccccc21	i	nt	nt
COc1cccc(NC(=O)N(CCCN2CCOCC2)C(C)c2cc3cccc(OC)c3o2)c1 (configuration not stated)	i	9.63	i
Cc1ccc(-c2ccc(OCC(=O)N3CCOCC3)cc2)cc1	13µM	i	nt
O=C(CSc1ccc2nnc(-c3ccc(F)cc3)n2n1)N1CCOCC1	i	nt	nt
COc1cc(NC(=O)c2cc(-c3cccc(O)c3)on2)cc(OC)c1OC	i	nt	nt
COC(=O)C/C=C1\c2ccccc2[C@H](OC)[C@H]1C	i[11.4 µM]	nt	nt
c1ccc(C(CCN2CC3CCC(CC3)C2)c2ccccc2)cc1	i[11.4 µM]	nt	nt
CCNc1ncc2nc(-c3ccccc3)c(=O)n(Cc3ccc(F)cc3)c2n1	i[11.4 µM]	nt	nt
SMILES	FLuc inh	GBA mod	Bst PK mod
Cc1ccc(Nc2cccccc2=O)cc1	25µM	i	i
COC(=O)CSc1nc2ccccc2o1	i	i	i
COc1ccc(OCC(=O)Nc2ccc3c(c2)nc2n3CCSC2)cc1	i	nt	i
CCOC(=O)Cc1c(C)nc2cc(-c3ccc(Cl)cc3)[nH]n2c1=O	i	i	nt
O=C(c1ccco1)N1CCC2(CCCN(c3ccncc3)C2)CC1	i[11.4 µM]	nt	nt
O=C(Cc1n[nH]c(=O)c2ccccc12)OCC(=O)c1ccc2c(c1)OCCO2	i	i	nt
Cn1c(CSCc2ccc(F)cc2)nnc1SCC(=O)Nc1nccs1	i	i	i
O=c1c(-c2ccc(F)cc2)nc2cncnc2n1Cc1ccc(F)cc1	i[11.4 µM]	nt	nt
Cc1nnc(NC(=O)C2COc3ccccc3O2)s1 (configuration not stated)	i	i	i
O=C(N/N=C1/C[C@@H](O)[C@@H](O)[C@@H]2[C@@H]3C(=O)N(Cc4ccc5c(c4)OCO5)C(=O)[C@H]3CC[C@@H]12)OCc1ccccc1	i[11.4 µM]	nt	nt
CCn1nc(C(=O)OCC(=O)c2cc(C)n(Cc3cccs3)c2C)c2ccccc2c1=O	i	i	nt
O=C1OCCC1Sc1nnc(-c2ccccc2)o1 (configuration not stated)	i	i	8.85
O=C(COc1ccc(C(=S)N2CCOCC2)cc1)N1CCCC1	i	i	i
NC(=O)C[C@@H](N)c1nn[nH]n1	i[11.4 µM]	nt	nt
COc1ccc2c(c1OC)C(=O)N(c1cccc(C)c1)C2	7.94µM	i	?
CCn1c(NCc2c[nH]c3ccccc23)nc2ccccc21	i	i	i
CCCCOc1ccc(-c2nnn(CCC(=O)N3CCOCC3)n2)cc1	6.3µM	i	nt
O=C(c1ccco1)N1CCC2(CC1)CN(c1ccccn1)C2	i[11.4 µM]	nt	nt
CCN1C(=O)[C@H]2[C@H]3[C@H](O)[C@H](O)C/C(=N/O[C@@H]4O[C@H](COC(C)=O)[C@@H](OC(C)=O)[C@H](OC(C)=O)[C@H]4OC(C)=O)[C@@H]3CC[C@@H]2C1=O	i[11.4 µM]	nt	nt
COCCNC(=O)c1cc(-c2cccc(OC)c2)on1	?	i	?
O=S(=O)(c1ccccc1)N1CCC2(CC1)CN(c1ccccn1)C2	i[11.4 µM]	nt	nt
COc1cc([C@@H](O)CO)ccc1OS(=O)(=O)O	i	nt	nt
COc1ccccc1-c1cc(C(=O)Nc2cccnc2)no1	12.6µM	i	i
COc1ccc(NC(=O)c2cc(-c3ccccc3OC)on2)cc1	?	i	nt
Cn1nnnc1SCc1ccc(C(=O)Nc2nccs2)cc1	1µM	i	0.996
O=c1cc(-c2ccc(O)c(O)c2)oc2cc(O)cc(O)c12	i[11.4 µM]	nt	nt
